Screening data deposited in PubChem BioAssay by National Center for Advancing Translational Sciences (NCATS).
Only some compounds are listed: those with a hit (about 7.3% of all), similar ones and a draw of the others.
NPC1 prom act: qHTS Assay for NPC1 Promoter Activators. Huh7 NPC1 promoter luciferase reporter, 24 h. 2.4% of 320,000 active. AID 485313, 2010. Potency, µM (series often up to 9.22 µM), for inactives: top-dose activation, most hits filed as activators; also: % of control where 0% means no effect; nearly all actives have a fitted effect of over 60% in size
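Stably transfected Huh7 (NPC1 promoter→luciferase), 1500 cells/well in Opti-MEM + 10% FBS, 2 h settle, then compound 24 h at 37 °C. Luminescence after 10 min with Amplite reagent.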
SMN2 splice up: qHTS Assay for Enhancers of SMN2 Splice Variant Expression; HEK293 SMN2-luciferase splicing reporter, luminescence, 30-36 h; Potency, µM (doses to about 46.1 µM), for inactives: top-dose activity change, positive = activation, usual class: activators; 2.8% of 210,000 active; also: % of control where 0% means no effect; nearly all actives have a fitted effect of over 55% in size
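qHTS luciferase splicing reporter: luminescence rises when SMN2 exon 7 is included in transfected HEK293 cells. Compound exposure lasted 30-36 h at 37C, with 4.5 mM final sodium butyrate as control, followed by a ONE-Glo read.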
Rab9 prom act: qHTS Assay for Rab9 Promoter Activators; Huh7 Rab9 promoter-luciferase reporter, luminescence, 24 h; Potency, µM (doses to about 9.22 µM), for the others: at the highest dose activation, negative = inhibition, usual class: activators; 2.8% of 320,000 active; AID 485297, 2010; also: % of control where 0% means no effect; nearly all actives have a fitted effect of over 60% in size
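Stable Rab9-luc Huh7, 1500 cells/well, 2 h settle; cmpd in DMSO, 24 h, 37 °C/5% CO2; luciferase reagent 10 min RT; luminescence.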
FLuc modulator: qHTS profiling assay for firefly luciferase inhibitor/activator using purifed enzyme and Km concentrations of substrates (counterscreen for miR-21 project); Luciferin 4-monooxygenase (Photinus pyralis), P08659; purified FLuc, Km substrates, luminescence inhibition; Potency, µM (top dose mostly 57.5 µM), without a hit: at the top dose activity change, negative = inhibition, usual class: inhibitors; 6.9% of 360,000 active;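 also: plate controls were vehicle for no effect and reference inhibitor for full effect; nearly all actives have a fitted effect of over 55% in size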
Target sequence (P08659 whole entry, looked up): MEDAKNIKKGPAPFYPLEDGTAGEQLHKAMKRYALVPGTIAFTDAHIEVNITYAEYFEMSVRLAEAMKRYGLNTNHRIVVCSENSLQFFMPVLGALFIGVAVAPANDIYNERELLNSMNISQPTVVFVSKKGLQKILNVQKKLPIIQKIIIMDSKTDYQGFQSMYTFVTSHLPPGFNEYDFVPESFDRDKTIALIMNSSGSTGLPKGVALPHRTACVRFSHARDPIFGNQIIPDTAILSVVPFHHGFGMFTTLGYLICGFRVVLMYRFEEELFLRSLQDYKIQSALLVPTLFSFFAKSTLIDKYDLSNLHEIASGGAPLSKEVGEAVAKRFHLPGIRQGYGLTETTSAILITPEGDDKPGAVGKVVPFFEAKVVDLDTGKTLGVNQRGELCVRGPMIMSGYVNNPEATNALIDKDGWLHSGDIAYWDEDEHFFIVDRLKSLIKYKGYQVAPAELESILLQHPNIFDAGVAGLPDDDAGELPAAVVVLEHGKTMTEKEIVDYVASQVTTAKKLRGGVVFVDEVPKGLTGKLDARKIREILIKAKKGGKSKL
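Purified P. pyralis luciferase, 10 nM final, with Km-level 10 uM D-luciferin and 10 uM ATP in 50 mM Tris acetate pH 7.5, 10 mM Mg acetate, 0.01% Tween-20, 0.05% BSA; 6-point qHTS titration about 60 µM downward; luminescence read.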
ELG1 genotox: qHTS screen for small molecules that induce genotoxicity in human embryonic kidney (HEK293T) cells expressing luciferase-tagged ELG1; Potency, µM (series often up to 46 µM), without a hit: at the top dose activity change, positive = activation, usual class: activators; 1.3% of 330,000 active; HEK293T ELG1-luciferase reporter, luminescence, 16 h; also: % of control where 0% means no effect; nearly all actives have a fitted effect of over 60% in size
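HEK293T cells expressing luciferase-tagged ELG1 were treated with compound or DMSO for 16 hr at 37°C. Luciferase activity was then read after 30 min with ONE-Glo at room temperature; rising signal flags genetic stress.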
Luc counter: Counterscreen for Luciferase (Kinase-Glo TM) Inhibition. Luciferin 4-monooxygenase (Photuris pensylvanica), Q27757. Kinase-Glo luciferase, ATP luminescence, 8 min. Potency, µM (titrated, usually from 38.3 µM), inactives show at the highest dose activity change, negative = inhibition, usual class: inhibitors. 0.28% of 200,000 active. AID 1379, 2008; also: % is scaled to controls: 0 for no effect and ±100 for the full control effect; nearly all actives have a fitted effect of over 60% in size
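Inhibition of Kinase-Glo luciferase light generation was assessed at 10 uM ATP in pH 7.2 imidazole buffer, with luminescence measured after eight minutes at ambient temperature.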
The depositor's hits bear a star; ? = inconclusive; · = not tested or not shown; [ ] = dose if it differs, or a comment. Calls follow the shape of the dose curve; as a rule, active = well fitted curve in the direction sought with a large enough effect; inconclusive = small, poorly fitted or top-dose-only effect, or another doubt; inactive = no such curve, though single readings can be large; an effect the other way counts as inactive or inconclusive. Potency is read from the fitted curve at half-maximal effect.

SMILES	NPC1 prom act	SMN2 splice up	Rab9 prom act	FLuc modulator	ELG1 genotox	Luc counter
O=P(O)(O)O[C@@H]1[C@H](O)[C@H](O)[C@@H](OP(=O)(O)O)[C@H](OP(=O)(O)O)[C@H]1O	·	·	·	·	·	0%[39.9 µM]
CCOc1cccc(-c2cc(C(=O)N3N=C(C)CC3(O)C(F)F)c3ccccc3n2)c1 (stereo unspecified)	-10%	3%	-5%	24µM*	-2%	0%
Cn1cccc1-c1nc2ccc([N+](=O)[O-])cc2[nH]1	2.8µM*	·	2.2µM*	12µM*	?	·
CCOC(=O)c1ccccc1NC(=O)Cn1c(=O)n(Cc2nc(-c3ccccc3)no2)c(=O)c2ccccc21	·	·	·	6%	·	·
CCOC(=O)C1CCCN(c2ncnc3c2cnn3-c2ccc(Cl)cc2)C1 (stereo unspecified)	?	27%	?	12µM*	6%	2%
CCc1ccc(NCc2nc(-c3ccccc3)no2)cc1	0%	28%	13%	?	?	1%
Cc1nnc(N/N=C/c2cccc(C(F)(F)F)c2)n1N	-2%	·	-1%	-1%	-4%	·
O=C(Nc1cccnc1)c1cc(-c2ccco2)on1	0%	-3%	0%	6µM*	0%	-9%
O=C(CNC(=O)c1cccc(Br)c1)N/N=C/c1ccc2c(c1)OCO2	0%	·	2%	17µM*	?	·
Cn1cccc1C(=O)OCC(=O)Nc1ccc2c(c1)CCC2	?	20%	?	?	21µM*	15%
COc1ccc(/C=C\c2onc(C)c2S(=O)(=O)N2CCC(C(=O)Nc3ccc(C)cc3C)CC2)cc1	·	-16%	·	-1%	·	·
CN(C)c1ccc(NC(=O)Cn2cc(S(=O)(=O)Cc3ccccc3Cl)c3ccccc32)cc1	·	·	·	9.5µM*	·	·
Cc1ccc(NC(=O)COc2ccccc2[N+](=O)[O-])nc1	3.2µM*	2.8µM*	0.79µM*	2.1µM*	0%	?
Cc1ccc(C)c(NC(=O)c2cc3ccccc3o2)c1	?	·	4µM*	13µM*	17%	·
CC1=C(c2ccc(C)c(C)c2)S(=O)(=O)N=C1N1CCC(C(=O)N2CCC(C)CC2)CC1	·	·	·	-2%	·	·
O=C(N/N=C/c1ccc2c(c1)OCO2)c1ccc2c(c1)OCO2	2.2µM*	·	2.5µM*	?	-4%	·
Cn1cccc1/C=N/NC(=O)c1ccccn1	?	·	3.5µM*	13µM*	?	·
CCCCOC(=O)c1sc2nc(C)cc(C)c2c1N	3.5µM*	·	2.8µM*	11µM*	?	·
Cc1cc(C2=NNC(=Nc3ccc(S(=O)(=O)N4CCOCC4)cc3)SC2)c(C)n1C	2%	·	-3%	-17%	0%	·
COc1ccc(OC)c(Nc2cc(C(=O)NCc3ccccc3)c3ccccc3n2)c1	·	2%	·	-8%	·	·
CN(C)c1ccc(-c2cc(O)c3ncccc3c2)cc1	-7%	·	-2%	15µM*	16µM*	·
CCCS(=O)(=O)c1cnc(C2COc3ccccc3O2)nc1N (stereo unspecified)	-23%	·	-32%	0.12µM*	?	·
O=C(COc1ccccc1F)Nc1ccc2nc(SCC(=O)N3CCOCC3)sc2c1	·	·	·	21µM*	·	·
O=C(COC(=O)c1ccc[nH]c1=O)c1ccc(Cl)s1	-4%	8%	3%	15µM*	-2%	-3%
Cc1ccc(OCc2cc(C(=O)NC(C)Cc3cnccn3)no2)cc1C (stereo unspecified)	-5%	·	4%	-21%	0%	·
NC(=O)c1cnn(-c2cc(Oc3ccccc3)ncn2)c1N	3.2µM*	·	2.5µM*	?	?	-3%
CCN(CC)c1ccc(NC(=O)Nc2cccc3ccccc23)cc1	?	·	18%	2.1µM*	16%	·
COc1cccc(/C=N/NC(=O)c2ccccc2NC(=O)c2ccco2)c1OC	0%	·	-3%	11µM*	-2%	·
CCOc1ccccc1CNC(=O)Cn1nc(C)c2nn(-c3ccc(Cl)cc3)c(C)c2c1=O	·	·	·	3%	·	·
